In PubChem BioAssay (NCATS) one finds Potency data, which are given here for 10 molecules.

The target of test [1] is Cytochrome P450 1A2 (Homo sapiens) (UniProt P05177). Description: p450-cyp1a2 (AID 410; calls by dose curve; note: potency is the fitted concentration of half-maximal effect). The method in brief:
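20nM CYP1A2 with 100uM Luciferin-ME (at Km) in 100mM KPO4; compound preincubated 10 min, NADPH regeneration added, 60 min at room temperature. Luciferin quantified by luminescence after detection reagent; normalized to 57 uM furafylline.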

In test [2] the target is Glucocorticoid receptor (Homo sapiens) (UniProt P04150). Put plainly: GR-GFP Redistribution (AID 450;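 active = compounds whose dose series gives a full or clear partial fitted curve of increased nuclear translocation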; note: potency is the fitted concentration of half-maximal effect). To be noted: U2OS GR-GFP nuclear translocation, laser cytometry, 2 h.
The target is the same in test [3]. Description: GR-EFC Redistribution (AID 451; calls by dose curve; note: potency is the fitted concentration of half-maximal effect). The following applies: CHO-K1 GR-EFC translocation, beta-gal luminescence, 2 h. The method in brief: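 CHO-K1 cells expressing nuclear EA and GR-ED fragments of b-gal; compounds titrated up to 46 uM final, 2 h at 37 C. GR nuclear translocation read as complemented b-gal luminescence after 1 h RT detection.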
Test [4] concerns the target Cytochrome P450 3A4 (Homo sapiens) (UniProt P08684). Put plainly: qHTS Assay for Activators of Cytochrome P450 3A4 (AID 885). Note: nearly all actives have a fitted effect of over 65% in size. In a few lines: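 Signal was normalized against complete inhibition by 57 uM ketoconazole. The reaction used 20nM CYP3A4 with 25uM Luciferin-PPXE, 10-min compound preincubation and a 60-min NADPH-supported step at RT.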
For orientation: Quantitative high-throughput screening tests each substance at several concentrations.

Test [5] has as its target Ubiquitin carboxyl-terminal hydrolase 1 (Homo sapiens) (UniProt O94782). Description: Inhibitors of USP1/UAF1: Pilot qHTS (AID 504865).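 Note: rhodamine fluorescence freed from ubiquitin-rhodamine substrate followed over time; top concentration of the series differs between compounds; nearly all actives have a fitted effect of over 35% in size.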 In a few lines: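 USP1/UAF1 complex (1nM) preincubated with compound 15 min at room temperature, then Ub-Rho substrate (150nM final) added. Fluorescence read kinetically at 480/540 nm, 6 reads every 60 seconds. Buffer: 50mM HEPES pH 7.8, 0.5mM EDTA, 0.1 mg/ml BSA, 1mM TCEP, 0.01% Tween-20.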

Test [6] addresses DNA dC->dU-editing enzyme APOBEC-3G (Homo sapiens) (UniProt Q9HC16). Put plainly: qHTS for inhibitors of Vif-A3G interactions: Validation (AID 588379). In a few lines: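 HeLa cells stably expressing Vif and A3G-eYFP, 700 cells/well, incubated overnight at 37 deg C, then exposed to compound overnight at 37 deg C. Inhibition of Vif-mediated degradation read as increased yellow fluorescence (Ex 488/Em 500-530) by laser-scanning cytometry.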

Test [7] deals with Zika virus NS2B-NS3 protease. Description: Primary screen GU AMC qHTS for Zika virus inhibitors (AID 1347154). Note: nearly all actives have a fitted effect of over 70% in size. Note: potency is the fitted concentration of half-maximal effect. In a few lines:
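Unlinked Zika NS2B hydrophilic domain–NS3 protease complex at 25 nM in 10 mM Tris-HCl pH 8.0, 0.01% Tween 20, with an AMC peptide substrate. Fluorescence change (340/450 nm) over 15 min at room temperature, normalized to controls, fitted to 4-parameter Hill.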

A short description of test [8]: Primary qHTS for small molecule stabilizers of the endoplasmic reticulum resident proteome: Secreted ER Calcium Modulated Protein (SERCaMP) assay (AID 1508630). In a few lines:
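GLuc-SERCaMP-expressing SH-SY5Y cells, pretreated 16 h with compound, are challenged with thapsigargin to empty ER calcium stores; after 4 h, coelenterazine is added directly to the medium and luminescence is imaged.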

The target of test [9] is Mitogen-activated protein kinase 10 (Mus musculus) (UniProt Q61831). Description: JNK3 AlphaScreen Assay (AID 530; active = well fitted curve in either direction with a large enough effect, not every such curve was filed as active;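 note: kinase came from lysate of stimulated human HepG2 cells; signal reports phosphorylation of biotinylated GST-cJun 1-79 at Ser73 with 10 µM ATP; series mostly up to about 57 µM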). In a few lines: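 Pre-activated (IL-1β/TNFα) JNK3 in HepG2 lysates phosphorylates biotin-GST-cJun(1-79), 10 uM ATP; anti-phospho-cJun(Ser73) AlphaScreen read at room temperature, pH 7.6 Tris buffer. Compounds pre-incubated 15 min as titrations.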
In test [10] the target is Cytochrome P450 2C9 (Homo sapiens) (UniProt P11712). Description: qHTS Assay for Inhibitors and Substrates of Cytochrome P450 2C9 (AID 883). Note: potency is the fitted concentration of half-maximal effect; nearly all actives have a fitted effect of over 60% in size. In a few lines:
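10nM CYP2C9 + 100uM Luciferin-H (=KM), 25mM KPO4; cpd 10 min 37C; NADPH regen, 60 min 37C; stop/detect with P450 Glo-Buffer 20 min; luminescence. Norm. to 57uM sulphaphenazole as full inhibition.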

The target in test [11] is Cytochrome P450 2C19 (Homo sapiens) (UniProt P33261). Description: qHTS Assay for Inhibitors and Substrates of Cytochrome P450 2C19 (AID 899). Note: potency is the fitted concentration of half-maximal effect; nearly all actives have a fitted effect of over 60% in size. In a few lines:
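Luminescent read-out of luciferin formed from Luciferin-H EGE (10uM, equal to KM). Enzyme 5nM in 50mM KPO4; compound added, 10 min at 37C, then NADPH regenerating system for 60 min at 37C. Full inhibition defined by 57uM ketoconazole.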

For test [12], the target named is 3',5'-cyclic-AMP phosphodiesterase 4B (Homo sapiens) (UniProt Q07343). Put plainly: qHTS Assay for Inhibitors of PDE-IV (AID 607; active = well fitted activation curve with a large enough effect in the main read-out, with a control signal flat, not every such curve was filed as active). In a few lines: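 Cell-based read-out of cAMP via a modified cyclic nucleotide-gated channel and membrane potential dye (535/590 nm) in HEK293 cells expressing PDE4 endogenously. Compounds tested up to 22.9 uM final; 100 uM RO 20-1724 reference.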

The target of test [13] is Cytochrome P450 2D6 (Homo sapiens) (UniProt P10635). Put plainly: qHTS Assay for Inhibitors and Substrates of Cytochrome P450 2D6 (AID 891). Note: potency is the fitted concentration of half-maximal effect; nearly all actives have a fitted effect of over 60% in size. In a few lines:
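Human CYP2D6 (5 nM) with 30 uM Luciferin-ME EGE (at Km) in 100 mM KPO4, compound preincubated 10 min, then NADPH regeneration system for 60 min at room temperature. Luciferin read by luminescence; normalized to 1.43 uM quinidine.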

Test [14] deals with Cytochrome P450 3A4 (Homo sapiens) (UniProt P08684). Description: qHTS Assay for Inhibitors and Substrates of Cytochrome P450 3A4 (AID 884). Note: potency is the fitted concentration of half-maximal effect; nearly all actives have a fitted effect of over 50% in size. The method in brief: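 20 nM human CYP3A4 with 25 uM Luciferin-PPXE (at KM) in 200 mM KPO4, preincubated 10 min with compound; NADPH regeneration started a 60 min RT reaction. Luciferin detected by luminescence, normalized to 57 uM ketoconazole as full inhibition.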

“And” between values parts separate entries of the source, which are not always exact repeats. Identical values can stand only once. Results filed as inconclusive are left out. Some structures have more than one record in an assay (separate samples or runs), and their calls can disagree. The source made the active and inactive calls. Unless noted, calls come from the whole dose curve; as a rule, active = well fitted curve in the direction sought with a large enough effect; inconclusive = small, poorly fitted or top-dose-only effect, or another doubt; inactive = no such curve, though single readings can be large; an effect the other way counts as inactive or inconclusive. Non-standard residues stand in square brackets, D forms with d. Residues, ends and D or L forms follow the SMILES beside them.

Sequence of 3',5'-cyclic-AMP phosphodiesterase 4B (Homo sapiens) (Q07343 whole entry, looked up): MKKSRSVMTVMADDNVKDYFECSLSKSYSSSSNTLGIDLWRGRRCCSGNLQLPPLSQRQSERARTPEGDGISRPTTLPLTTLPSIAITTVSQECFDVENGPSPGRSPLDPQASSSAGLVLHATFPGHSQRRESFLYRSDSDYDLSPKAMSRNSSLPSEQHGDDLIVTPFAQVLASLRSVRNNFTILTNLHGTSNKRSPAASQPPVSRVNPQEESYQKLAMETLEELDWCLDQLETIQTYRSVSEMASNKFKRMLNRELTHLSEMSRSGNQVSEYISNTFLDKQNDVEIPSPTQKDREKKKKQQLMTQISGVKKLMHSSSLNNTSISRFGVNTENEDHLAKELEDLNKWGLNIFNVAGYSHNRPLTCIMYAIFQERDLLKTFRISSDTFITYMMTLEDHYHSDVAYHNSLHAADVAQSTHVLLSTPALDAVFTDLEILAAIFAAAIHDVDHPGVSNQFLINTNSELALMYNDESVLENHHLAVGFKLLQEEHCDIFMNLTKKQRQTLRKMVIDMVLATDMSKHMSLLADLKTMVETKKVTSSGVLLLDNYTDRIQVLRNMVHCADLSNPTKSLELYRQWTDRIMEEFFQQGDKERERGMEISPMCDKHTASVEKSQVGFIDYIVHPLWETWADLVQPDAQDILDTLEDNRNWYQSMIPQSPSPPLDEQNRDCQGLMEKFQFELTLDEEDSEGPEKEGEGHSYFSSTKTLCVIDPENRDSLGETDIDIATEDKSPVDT
Sequence of DNA dC->dU-editing enzyme APOBEC-3G (Homo sapiens) (Q9HC16 whole entry, looked up): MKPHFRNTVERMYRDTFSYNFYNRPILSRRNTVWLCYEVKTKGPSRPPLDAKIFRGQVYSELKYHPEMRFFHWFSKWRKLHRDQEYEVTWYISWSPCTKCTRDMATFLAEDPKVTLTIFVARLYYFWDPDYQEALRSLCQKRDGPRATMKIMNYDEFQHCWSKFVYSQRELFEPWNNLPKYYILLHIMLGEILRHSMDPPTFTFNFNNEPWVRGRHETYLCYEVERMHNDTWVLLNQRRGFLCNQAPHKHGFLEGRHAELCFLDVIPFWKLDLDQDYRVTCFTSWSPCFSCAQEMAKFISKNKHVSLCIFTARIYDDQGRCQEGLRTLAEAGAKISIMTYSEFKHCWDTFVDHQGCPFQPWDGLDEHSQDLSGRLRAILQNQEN
Sequence of Glucocorticoid receptor (Homo sapiens) (P04150 whole entry, looked up, the tested form may be a part): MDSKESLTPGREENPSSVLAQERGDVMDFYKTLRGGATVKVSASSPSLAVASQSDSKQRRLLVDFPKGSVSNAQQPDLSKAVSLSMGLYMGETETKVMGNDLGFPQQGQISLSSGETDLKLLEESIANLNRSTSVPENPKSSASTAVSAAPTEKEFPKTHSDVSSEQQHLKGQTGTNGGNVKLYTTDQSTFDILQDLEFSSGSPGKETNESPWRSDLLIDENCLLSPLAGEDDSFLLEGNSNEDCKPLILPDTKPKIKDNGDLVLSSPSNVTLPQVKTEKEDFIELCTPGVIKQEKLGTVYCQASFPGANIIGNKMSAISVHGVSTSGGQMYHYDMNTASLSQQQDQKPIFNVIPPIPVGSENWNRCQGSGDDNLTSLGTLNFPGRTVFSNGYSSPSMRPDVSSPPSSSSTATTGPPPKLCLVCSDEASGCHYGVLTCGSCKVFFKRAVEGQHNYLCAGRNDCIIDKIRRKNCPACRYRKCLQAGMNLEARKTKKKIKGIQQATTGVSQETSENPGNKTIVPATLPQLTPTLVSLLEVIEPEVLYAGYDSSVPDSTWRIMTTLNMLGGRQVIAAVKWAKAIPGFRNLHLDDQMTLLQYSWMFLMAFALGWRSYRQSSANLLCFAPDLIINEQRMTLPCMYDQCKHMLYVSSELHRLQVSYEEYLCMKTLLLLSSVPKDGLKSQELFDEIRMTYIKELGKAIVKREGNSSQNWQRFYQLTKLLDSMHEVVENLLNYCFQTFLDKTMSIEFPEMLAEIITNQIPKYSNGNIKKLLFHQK
Sequence of Cytochrome P450 3A4 (Homo sapiens) (P08684 whole entry, looked up): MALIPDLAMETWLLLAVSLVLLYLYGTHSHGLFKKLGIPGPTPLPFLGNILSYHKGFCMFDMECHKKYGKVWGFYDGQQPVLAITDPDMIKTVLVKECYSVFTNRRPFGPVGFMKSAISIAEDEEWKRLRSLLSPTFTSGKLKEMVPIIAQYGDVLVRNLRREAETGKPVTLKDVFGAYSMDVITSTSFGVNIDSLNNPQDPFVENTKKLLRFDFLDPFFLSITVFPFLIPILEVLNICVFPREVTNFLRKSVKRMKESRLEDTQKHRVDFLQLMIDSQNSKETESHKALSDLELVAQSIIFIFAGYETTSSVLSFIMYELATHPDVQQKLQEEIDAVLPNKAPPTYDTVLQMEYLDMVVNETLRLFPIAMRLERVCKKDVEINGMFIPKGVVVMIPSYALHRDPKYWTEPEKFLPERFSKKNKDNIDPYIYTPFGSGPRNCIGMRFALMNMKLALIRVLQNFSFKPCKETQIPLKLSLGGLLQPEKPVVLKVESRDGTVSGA
Sequence of Cytochrome P450 2D6 (Homo sapiens) (P10635 whole entry, looked up): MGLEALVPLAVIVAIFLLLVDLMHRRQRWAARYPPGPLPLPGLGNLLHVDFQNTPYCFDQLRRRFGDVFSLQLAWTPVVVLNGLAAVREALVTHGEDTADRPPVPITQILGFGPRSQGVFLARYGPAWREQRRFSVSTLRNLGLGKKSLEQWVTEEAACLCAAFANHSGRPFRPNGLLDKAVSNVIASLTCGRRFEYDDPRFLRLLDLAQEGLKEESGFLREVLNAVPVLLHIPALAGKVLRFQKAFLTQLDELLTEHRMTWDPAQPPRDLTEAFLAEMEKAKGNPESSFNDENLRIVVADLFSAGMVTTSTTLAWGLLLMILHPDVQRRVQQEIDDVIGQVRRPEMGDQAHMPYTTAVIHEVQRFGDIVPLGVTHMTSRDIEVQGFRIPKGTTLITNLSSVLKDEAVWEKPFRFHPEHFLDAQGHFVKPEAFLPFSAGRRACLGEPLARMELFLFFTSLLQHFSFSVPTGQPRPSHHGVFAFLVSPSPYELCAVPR
Sequence of Cytochrome P450 2C9 (Homo sapiens) (P11712 whole entry, looked up): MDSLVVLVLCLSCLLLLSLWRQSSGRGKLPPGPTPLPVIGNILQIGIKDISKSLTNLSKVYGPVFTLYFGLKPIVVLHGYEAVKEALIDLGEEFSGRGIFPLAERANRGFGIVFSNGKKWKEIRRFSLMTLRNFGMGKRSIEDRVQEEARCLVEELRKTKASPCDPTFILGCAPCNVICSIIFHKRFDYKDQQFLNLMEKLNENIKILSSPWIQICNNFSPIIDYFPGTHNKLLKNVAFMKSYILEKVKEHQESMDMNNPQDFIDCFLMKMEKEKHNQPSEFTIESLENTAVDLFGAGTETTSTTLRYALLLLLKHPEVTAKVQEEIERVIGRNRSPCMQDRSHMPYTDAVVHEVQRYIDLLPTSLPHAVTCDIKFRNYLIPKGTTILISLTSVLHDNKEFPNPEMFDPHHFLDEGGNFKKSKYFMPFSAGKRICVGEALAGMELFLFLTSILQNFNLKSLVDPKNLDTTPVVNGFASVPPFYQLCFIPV
Sequence of Cytochrome P450 1A2 (Homo sapiens) (P05177 whole entry, looked up): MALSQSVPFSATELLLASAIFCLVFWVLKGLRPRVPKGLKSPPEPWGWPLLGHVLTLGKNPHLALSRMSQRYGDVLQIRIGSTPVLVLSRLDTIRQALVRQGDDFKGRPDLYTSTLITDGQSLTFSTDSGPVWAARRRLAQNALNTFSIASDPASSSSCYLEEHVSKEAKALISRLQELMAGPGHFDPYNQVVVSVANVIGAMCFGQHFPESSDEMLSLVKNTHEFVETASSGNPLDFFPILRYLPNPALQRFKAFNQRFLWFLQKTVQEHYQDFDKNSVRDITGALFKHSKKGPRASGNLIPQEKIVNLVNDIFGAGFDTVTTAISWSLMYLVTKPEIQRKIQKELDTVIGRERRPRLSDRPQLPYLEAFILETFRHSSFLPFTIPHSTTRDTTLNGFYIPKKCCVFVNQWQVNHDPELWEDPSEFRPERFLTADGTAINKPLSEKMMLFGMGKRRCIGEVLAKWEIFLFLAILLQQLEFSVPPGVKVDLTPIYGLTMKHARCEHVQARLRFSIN
Sequence of Ubiquitin carboxyl-terminal hydrolase 1 (Homo sapiens) (O94782 whole entry, looked up): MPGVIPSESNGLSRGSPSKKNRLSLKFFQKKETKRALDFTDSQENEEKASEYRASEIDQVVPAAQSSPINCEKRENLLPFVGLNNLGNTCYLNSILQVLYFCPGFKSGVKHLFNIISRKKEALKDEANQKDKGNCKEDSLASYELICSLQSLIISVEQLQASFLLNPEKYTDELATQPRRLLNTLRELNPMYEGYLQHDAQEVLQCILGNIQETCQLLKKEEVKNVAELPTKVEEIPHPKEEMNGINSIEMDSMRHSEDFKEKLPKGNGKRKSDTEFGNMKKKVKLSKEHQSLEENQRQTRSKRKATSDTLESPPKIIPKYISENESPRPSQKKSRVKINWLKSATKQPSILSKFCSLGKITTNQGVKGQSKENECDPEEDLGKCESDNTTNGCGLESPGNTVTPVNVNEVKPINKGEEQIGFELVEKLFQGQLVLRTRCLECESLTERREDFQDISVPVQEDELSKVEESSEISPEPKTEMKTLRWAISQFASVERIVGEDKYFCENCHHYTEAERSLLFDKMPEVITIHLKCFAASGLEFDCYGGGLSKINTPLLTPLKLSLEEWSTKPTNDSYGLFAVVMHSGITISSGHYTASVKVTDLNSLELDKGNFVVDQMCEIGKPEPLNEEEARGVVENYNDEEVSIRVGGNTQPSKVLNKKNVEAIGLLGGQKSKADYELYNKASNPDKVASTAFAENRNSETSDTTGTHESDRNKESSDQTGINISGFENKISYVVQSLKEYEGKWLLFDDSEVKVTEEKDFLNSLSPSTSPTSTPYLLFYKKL

On to `CC[C@]1(O)C[C@@H]2CN(CCc3c([nH]c4ccccc34)[C@](C(=O)OC)(c3cc4c(cc3OC)N(C)[C@H]3[C@](O)(C(=O)OC)[C@@H](C(=O)OC)[C@@]5(CC)C=CCN6CC[C@@]43[C@@H]65)C2)C1`, for which the Potency entry in test [1], in test [4], in test [5], in test [6], in test [7] and in test [8] was “inactive” throughout. The Potency in test [2] and in [3] was > 46 µM (inactive) each time.

As for `CCCCOC(=O)c1cc2c(cn1)[nH]c1ccccc12`, the Potency in [1] is 0.158 µM (active); in test [2], > 46 µM (inactive); in test [3] it was > 46 µM (inactive); in test [10], 7.94 µM (active); in test [11], 5.01 µM (active). The Potency entry in test [9], in test [4], in test [6], in test [7] and in [8] was “inactive” each time.

Take `COc1cc(N)c(Cl)cc1C(=O)OCCCN1CCCCC1`: the Potency result in test [1], in test [9], in [12], in [4], in [5] and in test [6] was “inactive” each time. The Potency entry in test [7] and in test [8] was “inactive” throughout. Further, the Potency in test [2] is > 46 µM (inactive); in test [3], > 46 µM (inactive); in test [13] it was 0.126 µM (active).

On to `C[N+]1(C)CCc2cc3c(cc2[C@@H]1[C@@H]1C(=O)Oc2c1ccc1c2OCO1)OCO3`, for which the Potency result was “inactive and 1.26 µM (active)” in test [1]; > 46 µM (inactive) in test [2]; > 46 µM (inactive) in [3]. Moreover, the Potency result in test [9], in test [12], in test [4], in test [6], in test [7] and in test [8] was “inactive” throughout.

Turning to `CS(=O)(=O)c1ccc(-c2cc(Br)sc2-c2ccc(F)cc2)cc1`, the Potency is 0.398 µM (active) in [1], > 46 µM (inactive) in test [2], > 46 µM (inactive) in test [3] and 0.794 µM (active) in [10]. The Potency result in test [9], in test [4], in test [6], in test [7] and in test [8] was “inactive” each time.

Take `NCCCCCCCCCCNS(=O)(=O)c1cccc2c(Cl)cccc12`: the Potency was 15.8 µM (active) in test [1]; > 46 µM (inactive) in test [2]; > 46 µM (inactive) in [3]; 0.0501 µM (active) in [10]; 1.26 µM (active) in [13]; 0.0794 µM (active) in test [11]. Moreover, the Potency entry in test [9], in [6], in test [7] and in test [8] was “inactive” each time.

Consider `C[C@@H](CCCCC(=O)Nc1ccc(C(F)(F)F)cc1)NCCc1cnc[nH]1`, for which the Potency entry in test [1], in [12], in test [4], in [5], in test [6] and in test [7] was “inactive” each time. For the same molecule, the Potency entry in test [8] was “inactive”. The Potency in test [2] was > 46 µM (inactive); in test [3], > 46 µM (inactive); in test [10], 7.94 µM (active); in test [14], 5.01 µM (active); in test [13], 5.01 µM (active).

`CSCC[C@H](C=O)NC(=O)[C@H](CC(C)C)NC(=O)[C@H](CC(C)C)NC(C)=O` (Ac-Leu-Leu-[dM]-aldehyde): the Potency result in [1], in [9], in [12], in [5], in test [6] and in [7] was “inactive” throughout. In addition, the Potency entry in [8] is “inactive”. Besides, the Potency in test [2] and in test [3] was > 46 µM (inactive) each time.

In the case of `COc1cc(COc2cc(N)c(Cl)cc2C(=O)CCC2CCN(CCNS(C)(=O)=O)CC2)cc(OC)c1`, the Potency result in [1], in test [9], in [4], in test [6], in test [7] and in test [8] was “inactive” each time. Also, the figures for the Potency in [2], in [3] and in [13] were > 46 µM (inactive), > 46 µM (inactive) and 0.794 µM (active), respectively.

As to `N[C@@H](Cc1cc(-c2ccc(Cl)cc2Cl)cc(CP(=O)(O)O)c1O)C(=O)O`, the Potency in [1] is 20 µM (active); in [2], > 46 µM (inactive); in test [3] it was > 46 µM (inactive); in [7] it was 23.8 µM (active). Moreover, the Potency entry in test [9], in test [12], in test [6] and in [8] was “inactive” in each case.
